{
  "source": "PubChem BioAssay AID1347171",
  "about": "(National Center for Advancing Translational Sciences (NCATS), 2019)",
  "note": "Records with an inconclusive call do not appear. Activity calls are given as the source filed them. Calls come from the whole dose curve; as a rule, active = well fitted inhibition curve with a large enough effect; inconclusive = small, poorly fitted or top-dose-only effect; inactive = no such curve, though single readings can be large or run the other way.",
  "data": [
    {"test": "Orthogonal mCherry assay for qRT-PCR qHTS of selected Zika virus inhibitors", "details": "Vero cells, ZIKV-mCherry infection imaging, 48-72 h; series mostly up to 32.6 µM", "text": "Description: Assay Submitters (PI): Avindra Nath, Ph.D., National Institute of Neurological Disorders and Stroke (NINDS), Bethesda, MD Radhakrishnan Padmanabhan, Ph.D., Georgetown University (GU), Washington D.C. Zika Virus causes congenital defects, including microcephaly and is associated with Guillain-Barre syndrome, eningoencephalitis and myelitis in infected adult. […] Using a target-based approach, we hope to establish a screening paradigm to uncover novel, cell-active NS2B-NS3 protease (Zika Virus) specific inhibitors from NCATS' collection of small molecules using qHTS. […] Four assay panel was created to identify potential Zika Virus inhibitors. Namely, (1) GU unlinked NS2B-NS3 AMC tagged protease qHTS, (2) GU unlinked NS2B-NS3 Rhodamine tagged protease qHTS, (3) NINDS linked NS2B-NS3 AMC tagged protease qHTS, (4) NINDS linked NS2B-NS3 Rhodamine tagged protease qHTS. Inhibitors of the Zika virus primary screens are confirmed using qRT-PCR secondary assays, mCherry orthogonal assay, and Vero cells viability counterscreen. Early Translation Branch (ETB) National Center for Advancing Translational Sciences (NCATS), Rockville, MD National Institute of Health (NIH), Bethesda, Maryland\n384 well ZIKV-mCherry Assay: We have developed a new orthogonal imaging assay in 384-well plate format, which uses recombinant virus ZIKV-mCherry in Vero cells. Briefly, 30 microL of Vero cells derived from a green monkey cell line, were dispensed by Multidrop Dispenser into a clear solid bottom black 384 well plate (ultracarrier, Perkin Elmer LifeSciences) at a concentration of 5,000 cells per well. […] The TIFFs were quantitated using the canned Multi Target Analysis protocol (GE Investigator Workstation software v3.7.2). […] A recombinant Zika viral infection was monitored in the Cy5 channel (cells) using a 2 microm collar dilation from the nuclear bitmap. mCherry objects with an average nuclear RFU intensity above 450 (3 stdev above mean negative control wells) were considered \"mcherry positive\" and data was analyzed by percent infection rate.", "values": [
      {"smiles": "O=C1OC(c2ccc(O)c(S(=O)(=O)O)c2)(c2ccc(O)c(S(=O)(=O)O)c2)c2c(Br)c(Br)c(Br)c(Br)c21", "Potency": "inactive"},
      {"smiles": "CC(=O)c1c(O)c(C)c(O)c(Cc2c(O)c3c(c(C(=O)/C=C/c4ccccc4)c2O)OC(C)(C)C=C3)c1O", "Potency": "11.2 µM (active)"},
      {"smiles": "CC(C)=CCC[C@]1(C)C=Cc2c(O)c3c(c(CC=C(C)C)c2O1)O[C@]12C(=C[C@@H]4CC1C(C)(C)O[C@@]2(C/C=C(/C)C(=O)O)C4=O)C3=O", "Potency": "3.55 µM (active)"}
    ]}
  ]
}
